Screening data: PubChem, several laboratories
CYP2C19 inhib: blocks human cytochrome P450 2C19; inhibition, % at 5 µM; CYP2C19 Supersomes, luciferin-H EGE luminescence, 30 min; actives 21% (n = 96,000);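 active means CYP2C19 inhibition above a set limit at 5 µM in the primary screen, cut at about 50% in these data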;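 further: plate controls were negative control wells for no effect and 2.5 mM tranylcypromine positive control for full effect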
Target sequence (P33261 whole entry, looked up): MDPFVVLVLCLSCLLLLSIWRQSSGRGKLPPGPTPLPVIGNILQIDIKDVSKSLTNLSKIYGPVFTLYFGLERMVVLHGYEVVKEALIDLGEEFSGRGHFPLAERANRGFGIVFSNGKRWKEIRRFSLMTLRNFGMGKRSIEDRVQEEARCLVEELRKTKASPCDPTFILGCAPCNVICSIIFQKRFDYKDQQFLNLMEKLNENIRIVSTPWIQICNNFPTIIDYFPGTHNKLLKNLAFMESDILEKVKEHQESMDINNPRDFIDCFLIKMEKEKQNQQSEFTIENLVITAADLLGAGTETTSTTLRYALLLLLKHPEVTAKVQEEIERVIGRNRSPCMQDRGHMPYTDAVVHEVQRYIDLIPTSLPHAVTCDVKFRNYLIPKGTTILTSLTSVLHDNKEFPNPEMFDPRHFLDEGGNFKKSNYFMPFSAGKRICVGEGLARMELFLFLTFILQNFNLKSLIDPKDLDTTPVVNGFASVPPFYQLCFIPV
PostGolgi yeast: growth inhibition of a yeast mutant, post-Golgi transport screen. actives 0.9% (n = 98,000). post-Golgi transport phenotypic cell assay. inhibition, % at 10 µM;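 further: yeast cells grown in 1536-well plates; yeast grown about 18 h at 30C before absorbance read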
CYP2C9 inh: blocks human cytochrome P450 2C9. actives 20% (n = 96,000). CYP2C9 Supersomes, luciferin-H conversion, luminescence. AID 777. inhibition, % at 5 µM. P11712;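 active means blocking of liver enzyme CYP2C9 beyond about 50% at 5 µM, limit read from the data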
CYP2C9 act: increases human cytochrome P450 2C9 activity; P11712; activation factor at 5 µM; AID 1024; recombinant CYP2C9, luciferin-H conversion, luminescence; hits give high values; factor 1 = untreated enzyme, 0 = blocked; actives 1.4% (n = 96,000);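 active means activation factor of 2 or more for CYP2C9 at a 5 µM dose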;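 further: 0 = sulfaphenazole-blocked wells and 1 = vehicle-only wells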
PostGolgi ctrl: yeast control strain growth, post-Golgi counter-screen. inhibition, % at 10 µM. actives 5% (n = 98,000). AID 738. efflux-deficient yeast background strain, growth absorbance A615, 16 h
CYP2C19 act: activators of human cytochrome P450 2C19 | AID 1025 | activation factor at 5 µM | P33261 | 96,000 tested, under 10 active | recombinant CYP2C19, luciferin-H EGE luminescence; hits give high values; 0 = fully inhibited enzyme, 1 = untreated enzyme;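 active means activation factor of at least 2 at 5 µM in the primary screen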;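 further: 0 = wells with 2.5 mM tranylcypromine and 1 = vehicle-only wells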
* marks the source's active call; other numbers are inactive results. Rows were chosen to be rich in hits. Some 32% of all compounds tested hit in one or more screens of this group. Unless noted, no stated cut-off is given here; in the data, active means inhibition above about 30%; inactive means the rest.

Results for O=C1CCCN1CCC1CCN(C2CC(=O)N(c3ccc(Cl)cc3)C2=O)CC1 (configuration not stated) ?
CYP2C19 inhib: -18; PostGolgi yeast: -8; CYP2C9 inh: -30; CYP2C9 act: 1.3; PostGolgi ctrl: -9; CYP2C19 act: 1.2

How did COc1ccc(CCn2c(C)c(C(C)=O)c3cc(OC(=O)c4ccco4)ccc32)cc1OC do in these assays?
CYP2C19 inhib: 83*; PostGolgi yeast: 8; CYP2C9 inh: 87*; CYP2C9 act: 0.1; PostGolgi ctrl: 21; CYP2C19 act: 0.2

Results for CCOCCCNC(=O)C(Cc1ccccc1)NC(=O)c1ccco1 (configuration not stated) ?
CYP2C19 inhib: 18; PostGolgi yeast: -1; CYP2C9 inh: 20; CYP2C9 act: 0.8; PostGolgi ctrl: 1; CYP2C19 act: 0.8

How did CC(C)Cc1cc(C(=O)Nc2ccc(F)cc2F)no1 do in these assays?
CYP2C19 inhib: 20; PostGolgi yeast: 6; CYP2C9 inh: -76; CYP2C9 act: 1.8; PostGolgi ctrl: 7; CYP2C19 act: 0.8

How did COCC(C)NC(=O)c1cc(-c2ccccc2OC)on1 (configuration not stated) do in these assays?
CYP2C19 inhib: -1; PostGolgi yeast: 0; CYP2C9 inh: -149; CYP2C9 act: 2.5*; PostGolgi ctrl: 2; CYP2C19 act: 1

Results for CCOC(=O)Cn1nnnc1CN(Cc1ccccc1)Cc1cc2cc(CC)ccc2[nH]c1=O ?
CYP2C19 inhib: 48; PostGolgi yeast: 2; CYP2C9 inh: 62*; CYP2C9 act: 0.4; PostGolgi ctrl: 3; CYP2C19 act: 0.5

What do the screens show for `COc1ccc(CNc2ccc3c(c2)nc(C)n3C)cc1`?
CYP2C19 inhib: 58*; PostGolgi yeast: 4; CYP2C9 inh: 3; CYP2C9 act: 1; PostGolgi ctrl: 2; CYP2C19 act: 0.4

How did O=C(CSCc1cccc(Cl)c1)N1CCN(Cc2ccc3c(c2)OCO3)CC1 do in these assays?
CYP2C19 inhib: 31; PostGolgi yeast: 48*; CYP2C9 inh: 16; CYP2C9 act: 0.8; PostGolgi ctrl: 28; CYP2C19 act: 0.7

What do the screens show for `Cc1ccccc1N(CC(=O)NCCSCc1ccco1)S(C)(=O)=O`?
CYP2C19 inhib: 74*; PostGolgi yeast: -2; CYP2C9 inh: 68*; CYP2C9 act: 0.3; PostGolgi ctrl: 6; CYP2C19 act: 0.3

Results for O=C(OCn1cncn1)c1ccc(Cl)cc1Cl ?
CYP2C19 inhib: 50; PostGolgi yeast: 3; CYP2C9 inh: 38; CYP2C9 act: 0.6; PostGolgi ctrl: -1; CYP2C19 act: 0.5

What do the screens show for `COc1cccc(/C=N\NC(=O)C2C(=O)NCC2c2ccccc2)c1O` (configuration not stated)?
CYP2C19 inhib: -12; PostGolgi yeast: 8; CYP2C9 inh: -8; CYP2C9 act: 1.1; PostGolgi ctrl: 3; CYP2C19 act: 1.1

How did COC(=O)C1=C(C)NC2=C(C(=O)CCC2)C1c1coc2ccccc2c1=O (configuration not stated) do in these assays?
CYP2C19 inhib: 39; PostGolgi yeast: 2; CYP2C9 inh: 10; CYP2C9 act: 0.9; PostGolgi ctrl: -8; CYP2C19 act: 0.6

What do the screens show for `COc1nc2ccc(C)cc2cc1-c1noc(-c2ccccc2)n1`?
CYP2C19 inhib: 13; PostGolgi yeast: 8; CYP2C9 inh: 36; CYP2C9 act: 0.6; PostGolgi ctrl: 31*; CYP2C19 act: 0.9

Results for Cc1ccc(NC(=O)CCC(=O)NNC(=O)c2ccco2)cc1C ?
CYP2C19 inhib: 2; PostGolgi yeast: 1; CYP2C9 inh: -2; CYP2C9 act: 1; PostGolgi ctrl: -6; CYP2C19 act: 1

Results for O=C(NCc1ccncc1)c1cccc(F)c1 ?
CYP2C19 inhib: 18; PostGolgi yeast: 15; CYP2C9 inh: 18; CYP2C9 act: 0.8; PostGolgi ctrl: 22; CYP2C19 act: 0.8

How did COc1ccc(Nc2ncc3c(n2)CC(c2ccccc2)CC3=O)cc1 (configuration not stated) do in these assays?
CYP2C19 inhib: 22; PostGolgi yeast: 17; CYP2C9 inh: 36; CYP2C9 act: 0.6; PostGolgi ctrl: 18; CYP2C19 act: 0.8

How did CC(C)OCCCNC(=O)c1ccncc1 do in these assays?
CYP2C19 inhib: 89*; PostGolgi yeast: 6; CYP2C9 inh: 75*; CYP2C9 act: 0.2; PostGolgi ctrl: 2; CYP2C19 act: 0.1

How did CCCCOC(=O)C(C)Nc1n[nH]c(=S)[nH]c1=O (configuration not stated) do in these assays?
CYP2C19 inhib: 26; PostGolgi yeast: -6; CYP2C9 inh: 79*; CYP2C9 act: 0.2; PostGolgi ctrl: 10; CYP2C19 act: 0.7

Results for CC(C)OCCCNC(=O)CCc1nc(-c2ccccc2)no1 ?
CYP2C19 inhib: 21; PostGolgi yeast: -4; CYP2C9 inh: 3; CYP2C9 act: 1; PostGolgi ctrl: 6; CYP2C19 act: 0.8
